A short description of assay [1]: qHTS assay to identify small molecule agonists of the vitamin D receptor (VDR) signaling pathway - cell viability counter screen (AID 743224; active means well fitted curve in the direction sought with a large enough effect in the repeat runs; an effect the other way counts as inactive or inconclusive; further: nearly all actives have a fitted effect of over 50% in size; further: potency means the concentration at half of the fitted maximal effect; on activity change, negative = cytotoxicity: series mostly up to about 63 µM; on the % scale 0 is the no-effect control and ±100 the full control effect). The essentials: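 Viability is measured in the same wells as the VDR-bla reporter assay: after 16 h compound treatment and 2 h substrate loading, CellTiter-Glo is added and luminescence read 30 min later.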
(qHTS replaces the single test concentration by a dilution series.)

The nature of assay [2]: qHTS assay to identify small molecule antagonists of the vitamin D receptor (VDR) signaling pathway - cell viability counter screen (AID 743225; active means well fitted curve in the direction sought with a large enough effect in the repeat runs; an effect the other way counts as inactive or inconclusive; further: on the % scale 0 is the no-effect control and ±100 the full control effect; nearly all actives have a fitted effect of over 50% in size). The gist of the method:
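Viability counter screen run in the same wells as the beta-lactamase reporter assay: HEK 293T VDR-UAS-bla cells, 16 h compound exposure at 37C with 3 nM (final) 1-alpha,25-dihydroxyvitamin D3. CellTiter-Glo luminescence, 30 min, room temperature.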

Assay [3] can be described thus: qHTS assay to identify small molecule agonists of the NFkB signaling pathway - cell viability counter screen (AID 1159515). Further: nearly all actives have a fitted effect of over 55% in size. Further: potency means the concentration at half of the fitted maximal effect. On activity, negative = cytotoxic: series mostly up to about 61 µM; on the % scale 0 is the no-effect control and ±100 the full control effect. The gist of the method:
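Multiplexed viability readout: after the 5 hr compound exposure and 1.5 hr FRET substrate step, CellTiter-Glo reagent went into the same NFkB-bla ME-180 wells; ATP luminescence was measured after 30 min at room temperature.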

Assay [4] can be described thus: qHTS assay to identify small molecule agonists of the endoplasmic reticulum stress response signaling pathway (AID 1159516; active means well fitted activation curve with a large enough effect in the signal ratio in the repeat runs, not every such curve was filed as active; the % refers to the signal ratio; further: on the % scale 0 is the no-effect control and ±100 the full control effect). The gist of the method:
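Tox21 10K library screened in quantitative HTS format on ESRE-bla HeLa cells, a beta-lactamase reporter under ER stress response element control; 5 hr treatment, FRET read.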

Assay [5] is described as follows: qHTS assay to identify small molecule agonists of the endoplasmic reticulum stress response signaling pathway - cell viability counter screen (AID 1159517). Further: series mostly up to about 61 µM; on the % scale 0 is the no-effect control and ±100 the full control effect; nearly all actives have a fitted effect of over 50% in size. The essentials: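 CellTiter-Glo was added to wells already read for beta-lactamase FRET, and luminescence was recorded 30 min later. Cells: ESRE-bla HeLa, 1,500 per well, compound exposure 5 hr at 37 C.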
Assay [6] in a line: qHTS assay to identify small molecule antagonists of the retinoid-related orphan receptor gamma (ROR-gamma) signaling pathway - cell viability counter screen (AID 1159520; active means well fitted curve in the direction sought with a large enough effect in the repeat runs; an effect the other way counts as inactive or inconclusive; further: nearly all actives have a fitted effect of over 50% in size; further: potency means the concentration at half of the fitted maximal effect). The gist of the method: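 Tet-on ROR gamma CHO cells (1,000/well) were plated 4 hr, given compounds in DMSO for 2 hr at 37 C, then induced with 1 uM final doxycycline for 16 hr. Viability was read as ATP by CellTiter-Glo luminescence after 30 min.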

Assay [7] deals with Nuclear receptor ROR-gamma (Homo sapiens) (UniProt P51449). The assay can be described thus: qHTS assay to identify small molecule antagonists of the retinoid-related orphan receptor gamma (ROR-gamma) signaling pathway (AID 1159521; active means well fitted curve in the direction sought with a large enough effect in the repeat runs; an effect the other way counts as inactive or inconclusive; further: nearly all actives have a fitted effect of over 50% in size; further: potency means the concentration at half of the fitted maximal effect). The essentials: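 Luminescence readout (ONE-Glo, 30 min RT) after 16 h doxycycline induction; loss of signal scored as antagonism. CHO cells with TET-inducible RORγ and RORE-LUC reporter; compounds added 2 h before 1 uM final doxycycline.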

Assay [8] is described as follows: qHTS assay to identify small molecule agonists of the AP-1 signaling pathway - cell viability counter screen (AID 1159525). Further: nearly all actives have a fitted effect of over 55% in size. The essentials:
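ME-180 AP-1-bla, 2500 cells/well, Opti-MEM + 0.5% dialyzed FBS; overnight 37 °C; cpd 15-pt titration, 5 h 37 °C; CellTiter-Glo 30 min RT; luminescence read; normalised to TOAB and DMSO controls.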

Assay [9] can be described thus: qHTS assay to identify small molecule agonists of the AP-1 signaling pathway (AID 1159526). Further: on the % scale 0 is the no-effect control and ±100 the full control effect.
The target of assay [10] is Retinoic acid receptor RXR-alpha (Homo sapiens) (UniProt P19793). The assay is described as follows: qHTS assay to identify small molecule agonists of the RXR signaling pathway (AID 1159527). Further: on the % scale 0 is the no-effect control and ±100 the full control effect; nearly all actives have a fitted effect of over 35% in size. The gist of the method:
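Agonist mode; 9-cis retinoic acid positive control. HEK 293T UAS-bla reporter cells, 2% charcoal-stripped FBS, 16 hr compound exposure at 37 C/5% CO2. LiveBLAzer B/G FRET substrate 2 hr RT; ex 405, em 460/530 nm.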

Inconclusive results are not listed. Values without a mark were called inactive. The source made the active and inactive calls. Unless noted, the call rests on the fitted dose curve.

Retinoic acid receptor RXR-alpha (Homo sapiens), sequence (P19793 whole entry, looked up): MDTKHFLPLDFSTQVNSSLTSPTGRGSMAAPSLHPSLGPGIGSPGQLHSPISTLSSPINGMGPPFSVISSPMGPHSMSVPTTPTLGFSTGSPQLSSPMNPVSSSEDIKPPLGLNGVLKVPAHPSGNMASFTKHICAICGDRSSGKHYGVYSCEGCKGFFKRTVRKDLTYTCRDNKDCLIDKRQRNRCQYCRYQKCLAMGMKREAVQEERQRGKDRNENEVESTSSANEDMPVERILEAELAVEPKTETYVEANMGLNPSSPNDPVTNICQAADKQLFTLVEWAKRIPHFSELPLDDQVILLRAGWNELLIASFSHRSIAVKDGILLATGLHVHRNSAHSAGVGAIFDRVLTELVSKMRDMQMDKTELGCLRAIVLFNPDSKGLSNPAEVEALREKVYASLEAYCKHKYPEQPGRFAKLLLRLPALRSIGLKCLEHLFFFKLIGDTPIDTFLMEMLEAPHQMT

Turning to `CN1CCC(=C2c3ccccc3Sc3ccccc32)CC1`, the Potency entry in assay [1], in assay [2], in assay [3], in [4], in assay [5] and in [6] was “inactive” throughout. In addition, in assay [8], the Potency entry was “inactive”. Besides, the Potency in assay [7] was 29.8 µM (active).
As to `C1CCCNCCC1`, the Potency entry in [2], in [3], in assay [4], in [5], in assay [6] and in assay [7] was “inactive” throughout. In addition, the Potency result in assay [9] and in assay [10] was “inactive” in each case.
Consider `COc1ccc(C(=O)Nc2nc3ccccc3c(NCc3ccccc3)c2C#N)cc1`, for which the Potency result in assay [1], in [2], in assay [3], in [4], in assay [5] and in assay [6] was “inactive” each time. Besides, the Potency result in assay [7] and in [8] was “inactive” throughout.
For `O=C1CCCCCCCCCCCC(=O)OCCO1`, the Potency result in assay [1], in assay [3], in [4], in [5], in [6] and in [7] was “inactive” in each case. The Potency result in assay [8] is “inactive”.
For `CN1CCC(N(Cc2cccs2)c2ccccc2)CC1`, the Potency entry in assay [2], in assay [3], in assay [4], in assay [5], in [6] and in [7] was “inactive” in each case. In assay [8], the Potency result is “inactive”.
Regarding `O=C(OCCCCCCOC(=O)c1ccccc1)c1ccccc1`, the Potency in [1] was 43.6 µM (active). Further, the Potency result in assay [2], in assay [3], in assay [4], in assay [5], in assay [6] and in assay [7] was “inactive” each time. Also, the Potency result in assay [8] was “inactive”.
As to `CCOC(=O)NCCOc1ccc(Oc2ccccc2)cc1`, the Potency entry in assay [1], in [2], in assay [3], in [4], in assay [5] and in assay [6] was “inactive” each time. Besides, the Potency entry in assay [8] was “inactive”. Further, the Potency in assay [7] is 43.3 µM (active).
Take `Cc1oc2c(NC(=O)c3c(Cl)cccc3Cl)cccc2c1C(C)(C)O`: the Potency entry in assay [3], in assay [4], in [5], in [6] and in assay [9] was “inactive” throughout. Moreover, the Potency in [7] is 27.3 µM (active).
For `Cc1cccc(C)c1OCC(=O)N[C@@H](Cc1ccccc1)[C@@H](O)C[C@H](Cc1ccccc1)NC(=O)[C@H](C(C)C)N1CCCNC1=O`, the Potency entry in [1], in assay [2], in assay [4], in assay [5], in [6] and in assay [9] was “inactive” throughout. In addition, the figures for the Potency in assay [3] and in assay [7] were 19 µM (active) and 29.8 µM (active), respectively.
On to `C=C1C(=C/C=C2\CCC[C@]3(C)[C@@H]([C@H](C)/C=C/[C@@H](O)C4CC4)CC[C@@H]23)C[C@@H](O)C[C@@H]1O`, for which the Potency result in [3], in assay [4], in assay [5] and in [6] was “inactive” in each case. For the same molecule, the Potency in assay [7] was 13.3 µM (active).
For the molecule `O[C@@H](COc1cccc2ncccc12)CN1CCN(C2c3ccccc3[C@@H]3[C@H](c4ccccc42)C3(F)F)CC1` (stereo not given in full), the Potency entry in assay [3], in assay [4], in [5], in [6], in assay [7] and in [9] was “inactive” throughout.
On to `Cc1cc(N)c2cc(NC(=O)Nc3ccc4nc(C)cc(N)c4c3)ccc2n1`, for which the Potency result in assay [3], in assay [4], in assay [5] and in assay [6] was “inactive” each time.
Turning to `Cc1[nH]c(C)c(Cl)c(=O)c1Cl`, the Potency entry in assay [1], in assay [2], in assay [3], in assay [4] and in assay [5] was “inactive” in each case. Further, the activity, negative = cytotoxicity in assay [6] is 3.57% [at 19 µM]. Also, the activity change, negative = inhibition in assay [7] is -2.21% [at 19 µM]. Also, the activation was -0.748% [at 15.8 µM] in assay [9] and 5.66% [at 15.8 µM] in assay [10].
As for `Clc1ccc2c(c1)CCc1cccnc1C2=C1CCNCC1`, the Potency result in assay [3], in assay [4], in assay [5], in assay [6], in [7] and in assay [9] was “inactive” each time.
On to `CC(=O)c1ccc2c(c1)N(CCCN1CCC(CCO)CC1)c1ccccc1S2`, for which the Potency entry in assay [3], in assay [4] and in assay [5] was “inactive” each time.
In the case of `O=C(CS)Nc1ccccc1`, the Potency entry in assay [1], in assay [2], in [3], in [4], in assay [5] and in assay [6] was “inactive” throughout. For the same molecule, the Potency result in assay [7] and in assay [9] was “inactive” throughout.
As for `CN(C)c1ccc(/C=C/c2ccc([N+](=O)[O-])cc2)cc1`, the activity change, negative = cytotoxicity in assay [1] was -5.5% [at 5.95 µM]; in [5] it was 15.7% [at 6.95 µM]. In addition, in [2], the viability change, negative = cytotoxic was 7.13% [at 6.95 µM]. Moreover, in assay [3], the activity, negative = cytotoxic was -0.218% [at 6.95 µM]. For the same molecule, the activation was -8.84% [at 6.95 µM] in assay [4], -11.3% [at 6.97 µM] in assay [9] and -7.68% [at 6.98 µM] in [10]. The activity, negative = cytotoxicity in assay [6] is 1.18% [at 8.39 µM]. For the same molecule, in [7], the activity change, negative = inhibition was 127% [at 8.39 µM].
Take `CC(C)Nc1ccc(NC(C)C)c2c1C(=O)c1ccccc1C2=O`: the Potency result in assay [1], in assay [2], in [3], in assay [4], in assay [5] and in assay [8] was “inactive” each time. Further, the Potency is 28.4 µM (active) in assay [6] and 25.3 µM (active) in assay [7].
With `CCC(CC)Nc1ccc(C)c(C)c1`, the Potency entry in assay [2], in assay [3], in [4], in [5], in assay [6] and in assay [7] was “inactive” in each case. Moreover, the Potency entry in assay [8] is “inactive”.
On to `C[Si](C)(CCCN)O[Si](C)(C)CCCN`, for which the Potency entry in assay [1], in [2], in assay [3], in assay [4], in assay [5] and in [6] was “inactive” each time. In addition, the Potency result in assay [7], in assay [9] and in [10] was “inactive” throughout.
With `CCCCCCCC#N`, the Potency entry in [2], in assay [3], in assay [4], in [5], in assay [6] and in [7] was “inactive” throughout. In addition, the Potency entry in assay [8] was “inactive”.
Consider `CCOC(=O)C(O)c1ccccc1` (stereo not given), for which the Potency result in assay [1], in [2], in assay [3], in [4], in assay [5] and in assay [6] was “inactive” in each case. Further, the Potency result in [7], in assay [9] and in assay [10] was “inactive” throughout.
`CCCCC/C=C\C/C=C\CCCCCCCC(=O)NC(C)c1ccccc1` (stereo not given): the Potency result in [1], in assay [2], in [3], in assay [4], in assay [5] and in assay [6] was “inactive” throughout. The Potency result in assay [7] and in assay [9] was “inactive” in each case.
Consider `Cc1ccccc1S(=O)(=O)O`, for which the Potency result in assay [1], in assay [2], in assay [3], in [4], in assay [5] and in assay [6] was “inactive” each time. Further, the Potency result in assay [7], in [9] and in assay [10] was “inactive” each time.
As to `CCCCC`, the Potency result in [1], in [3], in assay [4], in assay [5], in assay [6] and in [7] was “inactive” in each case. Also, the Potency result in assay [9] and in assay [10] was “inactive” each time.
As to `O=C1OC(=O)C2C3C=CC(C3)C12` (stereo not given), the Potency result in [2], in assay [3], in assay [4], in [5], in [6] and in assay [7] was “inactive” in each case. Further, the Potency result in assay [9] and in assay [10] was “inactive” each time.
In the case of `C#CCN(C)CCCOc1ccc(Cl)cc1Cl`, the Potency result in assay [1], in [2], in [3], in assay [4], in assay [5] and in [6] was “inactive” each time. For the same molecule, the Potency entry in [7], in assay [9] and in [10] was “inactive” each time.

For the origin of these results see PubChem BioAssay (Tox21).
